# Compound activity as filed in PubChem.
# GC-A act = GC-A stimulated cGMP production enhancers – HEK293 GC-A cells, cGMP TR-FRET, EC30 ANP, primary screen | Atrial natriuretic peptide receptor 1 (Homo sapiens), P16066 | 0% at EC30 ANP, 100% saturating ANP | hit rate 0.14% among 370,000 | activation, % at 10 µM; in the data active = activation above about 40%
# ADAM10 inh = human ADAM10 inhibitors, primary screen, biochemical, QFRET, HTS; recombinant ADAM10, EDANS/DABCYL FRET peptide cleavage, 3 h; inhibition, % at 7 µM; hit rate 0.62% among 370,000;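 active = inhibition above a per-campaign cutoff equal to the mean of compounds falling between control-based bounds plus 3 SD, cut at about 20% in these data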;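 also: 0% = DMSO wells while the 100% control is not disclosed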
# Target sequence (O14672 214-748 limits assumed): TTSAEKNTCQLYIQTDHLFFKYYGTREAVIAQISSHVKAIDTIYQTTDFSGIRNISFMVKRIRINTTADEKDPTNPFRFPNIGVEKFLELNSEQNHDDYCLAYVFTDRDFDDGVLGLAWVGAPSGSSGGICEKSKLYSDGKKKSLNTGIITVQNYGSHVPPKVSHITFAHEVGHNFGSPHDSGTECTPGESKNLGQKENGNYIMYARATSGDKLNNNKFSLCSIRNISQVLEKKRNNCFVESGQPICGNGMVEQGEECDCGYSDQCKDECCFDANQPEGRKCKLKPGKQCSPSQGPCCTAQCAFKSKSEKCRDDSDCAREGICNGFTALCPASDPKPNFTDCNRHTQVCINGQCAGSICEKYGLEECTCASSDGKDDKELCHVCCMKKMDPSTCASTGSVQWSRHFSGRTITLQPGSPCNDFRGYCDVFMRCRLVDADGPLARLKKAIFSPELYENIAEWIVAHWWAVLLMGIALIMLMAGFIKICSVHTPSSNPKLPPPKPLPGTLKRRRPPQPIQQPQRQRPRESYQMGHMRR
# GC-B act = human GC-B receptor activators, primary screen, HEK293 GC-B cells, cGMP TR-FRET, EC30 CNP; 0% at EC30 CNP, 100% saturating CNP; Atrial natriuretic peptide receptor 2 (Homo sapiens), P20594; activation, % at 10 µM; hit rate 0.11% among 370,000;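 active = activation at 10 µM reaching about 35% in either raw or pattern-adjusted values, limit read from the data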
# FAS TE block = FAS thioesterase domain inhibitors, primary screen, biochemical, fluorescence intensity, uHTS | recombinant FAS-TE, OMFH fluorogenic substrate, fluorescence endpoint | hit rate 0.67% among 360,000 | AID 602261, 2012 | Fatty acid synthase (Homo sapiens), P49327 | inhibition, % at 15 µM;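 active = compounds whose normalised, plate-corrected inhibition of enzyme fluorescence in the single-dose primary screen is 50% or more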;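 also: 0% = DMSO with enzyme and 100% = substrate without enzyme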
# ADAM17 inh = ADAM17 inhibitors, primary screen, biochemical, QFRET. Disintegrin and metalloproteinase domain-containing protein 17 (Homo sapiens), P78536. recombinant ADAM17, EDANS/DABCYL FRET peptide cleavage. inhibition, % at 6.95 µM. hit rate 0.83% among 370,000. AID 720648, 2013;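 active = inhibition above the mean of compounds lying between control limits plus 3 SD, set per campaign, cut at about 8.5% in these data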;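 also: 0% = DMSO-only wells as the low control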
# ADAM10 counter = ADAM10 inhibitors, counter-screen for ADAM17 exosite inhibitor project, biochemical, FRET, human ADAM10 | inhibition, % at 6.95 µM | shares compounds with ADAM17 inh | recombinant ADAM10, EDANS/DABCYL FRET peptide cleavage, 3 h | hit rate 47% among 2,900;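 active = mean inhibition over the triplicate runs exceeds the activity threshold set in the earlier primary screen, cut at about 20% in these data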;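 also: 0% = DMSO wells and 100% = marimastat wells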
# ADAM17 confirm = ADAM17 inhibitors, hit retest, confirmation, biochemical, QFRET peptide cleavage | AID 743257, 2014 | hit rate 65% among 2,900 | recombinant ADAM17, EDANS/DABCYL QFRET peptide cleavage | shares compounds with ADAM17 inh | inhibition, % at 6.95 µM;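 active = mean inhibition across replicates above the hit cutoff set in the primary screen, cut at about 8.5% in these data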;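 also: 0% = DMSO wells and 100% = marimastat wells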
# * = called active by the depositor; nt = no result shown. An excerpt weighted towards active compounds, which were near 2% of everything screened.
SMILES,GC-A act,ADAM10 inh,GC-B act,FAS TE block,ADAM17 inh,ADAM10 counter,ADAM17 confirm
Cc1ccc(S(=O)(=O)NCC(=O)N2CCN(c3ccccn3)CC2)cc1C,-11.0,-15.9,-4.1,nt,-3.4,nt,nt
CCOC(=O)NCc1ccc(S(=O)(=O)Nc2ccc(C)cc2)cc1,-0.4,14.2,3.4,1.0,10.9*,4.6,3.8
COc1ccc(CN2CCC(CNC(=O)Nc3ccccc3)CC2)cc1,-0.2,2.1,0.9,nt,0.8,nt,nt
COC(=O)C1=C(C)N(c2cccc(C)c2)C(=O)/C1=C\c1cccs1,1.9,12.1,-1.3,4.1,8.7*,5.0,5.1
CN(C(=O)[C@H]1O[C@@H](n2cnc3c(=O)[nH]c(N)nc32)[C@H](O)[C@@H]1O)C1CCCCC1,5.5,-0.9,2.5,nt,-1.2,nt,nt
Cc1ccccc1S(=O)(=O)N1[C@@H](c2ccc(Br)cc2)C(C(=O)O)=CC[C@H]1c1ccc(Cl)cc1,-3.6,13.1,0.7,14.4,9.3*,11.5,8.7*
CCOC(=O)N1CCN(C(=O)C[C@H]2C[C@@]3(C(=O)OC)C(=C[C@H](C(C)(C)C)O[C@@H]3C)N(CCC3=CCCCC3)C2=O)CC1,-0.5,10.8,-3.8,nt,10.5*,10.4,7.5
CCCn1c(O)c(N=NC(=O)CNC(=O)Cc2ccc(OC)cc2)c2ccccc21,0.8,1.2,-1.2,-2.9,9.7*,5.2,6.4
COc1cc(NC(=O)c2ccc(S(=O)(=O)N(C)c3ccccc3OC)cc2)cc(OC)c1,-3.4,19.2,0.9,41.5,9.4*,24.7*,13.2*
COc1ccc(CCC(=O)NNC(=O)c2cc(Cl)ccc2OC)cc1,3.2,-12.8,-6.7,-0.7,8.8*,8.1,5.7
CC(=O)CC[C@@H]1CC[C@]2(CCCN(S(C)(=O)=O)C2)O1,-0.4,-14.5,-5.6,nt,-2.4,nt,nt
COc1ccccc1N(Cc1ccccc1)S(=O)(=O)c1cccc(C(=O)Nc2cc(C)ccn2)c1,0.4,17.3,3.5,17.8,9.0*,12.6,7.6
Cc1c(C(=O)N(Cc2ccc(N(C)C)cc2)CC2CCCO2)oc2ccccc12 (centres undefined),-2.5,11.0,2.9,17.2,10.0*,-5.5,1.1
COc1ccc(N2CCN(C(=O)C3CCN(S(=O)(=O)c4c(C)noc4/C=C/N(C)C)CC3)CC2)cc1,1.9,18.4,3.9,3.9,10.5*,0.5,1.4
COC(=O)[C@]12C[C@H](CC(=O)NCCCCc3ccccc3)C(=O)N(Cc3cccc4ccccc34)C1=C[C@H](C(C)C)O[C@@H]2C1CC1,-3.2,6.1,0.3,nt,9.6*,12.3,11.6*
COc1ccc(Cl)cc1NC(=O)c1nnn(CC(=O)Nc2ccc(C)c(C)c2)c1N,-0.9,7.7,-6.4,-4.5,11.0*,-6.3,2.4
C=CCN(CC#Cc1ccc(C)cc1)Cc1ccc(OC)cc1OC,-2.1,0.1,-0.1,nt,-1.4,nt,nt
COc1cc(C=C(c2nc3ccccc3s2)c2nc3ccccc3s2)ccc1O,-3.9,17.6,-2.1,43.5,9.6*,20.1*,13.6*
C=CCN1C(=O)[C@@H](CC(=O)NCCCOC)[C@]2(C(=O)OCC)CCCCC/C=C/12,-0.5,1.5,-4.2,nt,-0.3,nt,nt
CC(=O)c1ccc(S(=O)(=O)Nc2cccc(-c3ccc4nncn4n3)c2)cc1,-2.0,-8.8,-1.4,-0.3,-1.4,nt,nt
C[N+](C)(C)c1ccc(/C=N/Nc2nc(Cl)c(C#N)c(Cl)c2Cl)cc1,9.7,-0.1,-0.1,17.7,-3.7,nt,nt
Cc1ccc(S(=O)(=O)N(C)[C@H]2C[C@H]3c4cc(N5CCOCC5)ccc4CCN3C[C@H]2[C@H](C)O)cc1,1.1,3.8,-1.0,nt,1.0,nt,nt
COC(=O)C1CCCN(C(=O)C2CCN(S(=O)(=O)c3ccc([N+](=O)[O-])cc3)CC2)C1 (centres undefined),1.8,-0.1,-4.5,nt,-2.2,nt,nt
Cc1ccc(NC(=O)NCC2CC2(Cl)Cl)cc1 (centres undefined),3.7,-2.4,4.8,2.1,-1.3,nt,nt
O=C(CNC(=S)N(Cc1ccccc1)Cc1ccccc1F)NCc1ccc(Cl)cc1,-4.3,17.5,-1.9,31.5,5.5,nt,nt
SMILES,GC-A act,ADAM10 inh,GC-B act,FAS TE block,ADAM17 inh,ADAM10 counter,ADAM17 confirm
Cc1ccc(S(=O)(=O)N2[C@@H](c3cccc(Cl)c3)C(C(=O)O)=CC[C@H]2c2ccc(C(C)C)cc2)cc1,-2.3,17.0,-7.4,24.2,9.0*,26.2*,14.3*
CCOC(=O)C1=C(O)/C(=C/c2ccc(-c3ccccc3C(=O)O)o2)SC1=Nc1ccc(OC)cc1,-3.9,11.5,1.7,1.9,9.5*,9.3,8.8*
O=C1[C@H]2[C@@H](c3ccc(C(F)(F)F)cc3)N[C@]3(CCCN(Cc4ccc(F)cc4)C3=O)[C@H]2C(=O)N1Cc1ccccc1,0.0,19.7,1.3,31.0,8.9*,23.9*,12.7*
CCCCN1C(=O)C(O)=C(C(C)=O)C1c1ccc(OC)cc1OC (centres undefined),-2.4,7.7,4.5,-2.5,10.3*,0.1,0.8
COc1ccc2c(c1)C[C@@H]1CC(C)(C)CN1S2(=O)=O,0.7,-5.6,-2.5,nt,-2.2,nt,nt
Cc1cc(C)cc(NC(=O)C2(C(=O)C3CC3)CC(c3ccccc3C(F)(F)F)=NO2)c1 (centres undefined),-2.4,12.2,2.2,nt,6.5,nt,nt
CCCCc1c(-c2ccccc2OC)ncn1Cc1ccc(F)c(F)c1,-9.1,1.5,-14.8,nt,-0.3,nt,nt
Cc1cc(C)cc(-c2c(C(=O)c3ccccc3)[nH]c(N)c2C(=O)NCCc2c[nH]c3ccccc23)c1,-10.8,4.3,-1.1,nt,4.0,nt,nt
